In the library only some 0.9% were active in any assay of this set; here they are far more common.
Calb FLC: affects C. albicans growth with fluconazole; C. albicans CaCi-2 (fluconazole-resistant clinical isolate) + fluconazole, Alamar Blue growth, 48 h; growth inhibition, % (concentration not given with the values); hit rate 0.57% among 300,000; AID 1979;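 active means growth inhibition above about 58% in most replicates, limit read from the data, passing the limit was not always enough; inconclusive means exactly half the replicates above a set limit; inactive means most replicates below a set limit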;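 further: all wells also contain fluconazole at 8 µg/ml as a sub-toxic cotreatment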
AddAB inh: less growth of phage-infected E. coli with AddAB. E. coli expressing H. pylori AddAB, absorbance growth. inhibition, % at 11.9 µM. hit rate 0.29% among 330,000. AID 435030; in the data active means inhibition above about 12%
E coli growth-1: counter-screen for AddAB inhibitors: E. coli growth inhibition. inhibition, % at 11.9 µM. E. coli V3065 growth, OD600 absorbance, 18 h. hit rate 0.27% among 330,000;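 active means inhibition above the campaign's mean inhibition across all tested compounds plus 3 SD, cut at about 9.9% in these data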;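 further: uninfected addAB+ strain grown without phage in ampicillin broth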
E coli growth-2: inhibitors of Escherichia coli growth; AID 1053175; OD600, 23 h; active compounds read low; hit rate 0.21% among 330,000; OD600 absorbance (test concentration not listed);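 active means OD600 absorbance below the run mean of sample wells minus 3.6 SD, in any replicate, cut at about 0.56 in these data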
phage Ecoli inh: E. coli growth loss with phage present; hit rate 0.26% among 360,000; inhibition, % at 11.9 µM; growth absorbance; in the data active means inhibition above about 11%
Tat transport: inhibitors of E. coli Tat protein transport; E. coli MC4100 TorA-mCherry Tat export, fluorescence; inhibition, % at 10 µM; hit rate 0.036% among 340,000; AID 488895;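 active means mean replicate inhibition at least 50% and at least half of replicates individually reaching 50%; inconclusive means only one of the two criteria met; inactive means neither criterion met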;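 further: exported cargo escapes ClpAP degradation while cytoplasmic cargo is degraded and loses fluorescence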
Hits are given with their value; . = inactive; ? = inconclusive; / = no result shown.

SMILES	Calb FLC	AddAB inh	E coli growth-1	E coli growth-2	phage Ecoli inh	Tat transport
Cc1ccc(C)c(S(=O)(=O)NCc2ccc(C(=O)NCc3ccco3)cc2)c1	.	.	.	.	.	.
O=C(NCc1ccccc1)C1(C(F)(F)F)CC(=CCCO)CCCO1 (stereo not drawn)	/	/	/	.	/	/
CN(CCCNC(=O)CCCOc1cc(=O)n(C)c2ccccc12)Cc1ccccc1	116	.	.	.	.	.
CCOC(=O)c1cn(CC)c2cc(N3CCCCC3)c(F)cc2c1=O	.	.	.	.	.	.
Cc1cc2oc3ccc(NCCCn4ccnc4)cc3c(=O)c2cc1C	85.7	.	.	.	.	.
CCN1/C(=C/C=C/C=C/c2sc3ccccc3[n+]2CC)Sc2ccccc21	/	23	20	/	/	/
CC(CC(=O)Nc1ccccn1)=NNC(=O)c1ccccc1	/	/	/	.	/	/
CC(C)(C)c1ccc(C=NNC(=S)NC2CCCCC2)cc1	/	/	/	.	/	/
COc1cccc(C(C(=O)NC2CCCC2)N(C(=O)c2ccco2)c2ccc(-n3cnnn3)c(C)c2)c1OC (stereo not drawn)	92	.	.	.	.	.
Cc1cc(C)nc(NS(=O)(=O)c2ccc(NC(=O)COc3ccccc3)cc2)n1	79	.	.	.	.	.
Nc1ccccc1SCc1cn2cccnc2n1	.	.	.	.	.	.
O=C(/C=C/Nc1ccccc1)c1ccc(Cl)cc1Cl	.	.	.	.	.	.
CN(C)C=Nc1cc(=O)n(C)c(=O)n1CC1CC1	/	/	/	.	/	/
O=C(C[n+]1cc(-c2ccc(Cl)c(Cl)c2)n2c1CCC2)N1c2ccccc2Sc2ccccc21	107	.	.	.	.	.
COc1cc(C=NNc2nncn2N)ccc1OCc1c(C)no[n+]1[O-]	/	/	/	.	/	/
COC(=O)c1c(C(=O)OC)c(-c2ccc(Cl)c(Cl)c2)n2c1CCC2	111	.	.	.	/	.
O=C(Cn1cnc2c(nnn2Cc2ccc(F)cc2)c1=O)NC1CCCC1	100	.	.	.	.	.
C=CCc1cccc(/C=N/NC(=O)CNc2cccc3ccccc23)c1O	92	.	.	/	.	.
COC(=O)c1ccc(N2NC(=O)/C(=C/c3ccc(-c4ccc(Cl)c(C(=O)O)c4)o3)C2=O)cc1	62	/	/	/	.	.
O=C(Nc1ccccc1N1CCOCC1)c1ccc(S(=O)(=O)NCc2ccco2)cc1	108	.	.	.	.	.
Cc1ccc(NC(=O)C2CCCN(c3ncccn3)C2)cc1F (stereo not drawn)	.	.	9.8	.	.	.
CN(C)CCCNc1cc(C(C)(C)C)nc2c(-c3ccc(Cl)cc3)cnn12	95	.	.	0.27	.	.
CC1Oc2cc3oc4c(O)c(O)ccc4c(=O)c3c(O)c2C1(C)C (stereo not drawn)	97	.	.	.	/	.
COc1ccc(O)c(C=NNS(=O)(=O)c2ccc(C)cc2)c1	/	/	/	.	/	/
COc1ccc(-n2nc(C(=O)NCC(=O)N3CCN(c4ccccc4)CC3)c3ccccc3c2=O)c(OC)c1	78.9	.	.	.	.	.
SMILES	Calb FLC	AddAB inh	E coli growth-1	E coli growth-2	phage Ecoli inh	Tat transport
COCCN=c1scc(-c2cccs2)n1N=C(C)c1ccco1	/	/	/	.	/	/
NC(=S)N/N=C/c1ccc(-c2cc(Cl)ccc2Cl)o1	93	.	.	/	.	?
CCOc1ccc(C=NOCC(=O)Nc2cc(S(=O)(=O)N3CCOCC3)ccc2OC)cc1	/	/	/	.	/	/
Oc1ccccc1Nc1nc(NCc2ccco2)c2ccccc2n1	.	.	.	/	.	.
CCC1=C(OC(=O)N(CC)CC)N2C(=O)OC(=NCCc3c[nH]c4ccccc34)[C@]2(Cc2ccccc2)C2C1=CCC1C(=O)NC(=O)C12 (stereo partly drawn)	/	/	/	.	/	/
N#CCc1ccc(NC(=O)/C=C/c2ccc([N+](=O)[O-])o2)cc1	97.0	/	/	0.409	/	.
Oc1c(Cl)cc(CN2CCCCC2)c2cccnc12	.	.	11	/	/	.
COc1ccc(Cl)cc1NC(=O)CC(C)=NNC(=O)Cc1ccccc1	/	/	/	.	/	/
O=C1NCCCC1C(=O)NN=Cc1ccccc1O (stereo not drawn)	/	/	/	.	/	/
Clc1ccc(Cn2cc(C=Nn3cnnc3)c3ccccc32)c(Cl)c1	/	/	/	.	/	/
CCC(=O)NNC(=S)NC(=O)c1ccc(C)cc1	.	.	.	0.5	.	.
O=S1(=O)CCC(NC(=S)SCCOc2ccccc2)C1 (stereo not drawn)	.	.	.	0.49	.	.
Cc1cc(O)c2c(c1O)C(=O)[C@]13C(=C2O)C(=O)[C@@H]2[C@@H](O)[C@H]1[C@@H]1[C@H](O)[C@H]3C(=O)C3=C(O)c4c(O)cc(C)c(O)c4C(=O)[C@]312	/	.	9.9	.	/	.
CC(=O)NC(C)c1nc2ccccc2n1CCCN1CCN(c2nc(-c3ccc(C)cc3)cs2)CC1 (stereo not drawn)	/	/	/	.	/	/
O=C(NN=Cc1ccccc1)c1cccc2ccccc12	/	/	/	.	/	/
Cn1c(NC(=O)C[n+]2cc(-c3ccc(Cl)c(Cl)c3)n3c2CCC3)cc(=O)n(C)c1=O	.	.	.	.	.	.
CC1(C)c2[nH]c3ccccc3c2CC2C(=O)N(Cc3ccc(F)cc3)C(=O)N21 (stereo not drawn)	/	/	/	.	/	/
C/C(=N/NC(=O)c1ccccc1O)c1ccc(N2C(=O)C3CCCCC3C2=O)cc1 (stereo not drawn)	111	.	.	/	.	.
COc1ccc(C=NNC(=O)c2nnn(-c3nonc3N)c2-c2cccs2)c(OC)c1	/	/	/	.	/	/
CCCCSC(=S)NC1CCS(=O)(=O)C1 (stereo not drawn)	.	.	.	.	.	.
COc1ccc(C(=O)N2CCOC2CNC(=O)C(=O)NCc2ccc3c(c2)OCO3)cc1 (stereo not drawn)	.	.	.	0.51	.	.
c1ccc(Nc2nc(NCc3ccco3)c3ccccc3n2)cc1	.	.	.	0.31	.	.
CC(NC(=O)OCc1ccccc1)C(=O)NC(Cc1c[nH]c2ccccc12)C(=O)O (stereo not drawn)	/	/	/	.	/	/
CCn1c(COc2ccc(=O)n(-c3ccccc3)n2)nnc1SCc1cccc(OC)c1	85	.	.	.	.	.
O=C(NNc1cccc(Cl)c1)c1cccnc1Cl	33.1	.	.	.	.	.
SMILES	Calb FLC	AddAB inh	E coli growth-1	E coli growth-2	phage Ecoli inh	Tat transport
O=C(CCl)N1c2ccccc2SCC1c1ccccc1 (stereo not drawn)	82	.	.	/	.	.
Nc1ccccc1SCc1cn2ccccc2n1	.	.	.	.	.	75
CC(=NNC(=O)CCCNc1ccc(C)cc1)c1ccccn1	/	/	/	.	/	/
CCN(CC)c1ccc(/C=N/Nc2nc(C)cc(=O)[nH]2)c(O)c1	102	.	.	/	.	.
CC(C)(C)OC(=O)N1CCCC1C(=O)N1CCC(C(=O)O)CC1 (stereo not drawn)	/	/	/	.	/	/
CC12CC(O)C3c4ccc(O)cc4CCC3C1CCC2=NO (stereo not drawn)	/	/	/	.	/	/
C=CCn1c(O)c(N=NC(=S)Nc2ccccc2C)c2cc(S(=O)(=O)N3CCOCC3)ccc21	106	.	.	.	.	.
COc1ccc(C=NNC(=O)C(C)Sc2ccccn2)cc1[N+](=O)[O-] (stereo not drawn)	/	/	/	.	/	/
Cc1cccc(C(=O)NC(=S)NNC(=O)Cc2ccccc2)c1	95	.	.	.	.	.
Cc1cc(C)cc(NC(=O)C2CCCN(c3ncccn3)C2)c1 (stereo not drawn)	.	.	.	.	.	.
Cn1c(=O)cc(OCCCC(=O)Nc2cccnc2)c2ccccc21	111	.	.	.	.	.
COc1ccc(C2=CC(=O)C[C@H](c3ccc(Cl)cc3)C2)cc1	/	.	.	/	.	.
O=C(NCc1ccc(Cl)cc1)C1CCN(S(=O)(=O)c2cccc3nonc23)CC1	.	.	.	0.534	.	.
